Source: PubChem BioAssay (EPA / NIEHS)
Records with an inconclusive call do not appear. The source made the active and inactive calls. Rule for the calls, unless noted: active = hit-call score of the fitted dose curve at least 0.9, where 1 is the maximum; inconclusive = response in the unintended direction; inactive = score below 0.9.

Assays:
[1] = IUF_NPC2b_neuronal_migration_120hr: Leibniz Research Institute for Environmental Medicine (IUF) 120-hour Neural Progenitor Cell Migration Assay for Neuron Migration (NPC2b) (AID 2284300; active = hit-call score of the fitted dose curve at least 0.9, where 1 is the maximum; inactive = score below 0.9)
Method in brief: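 TUBB3-positive neurons are imaged after 120 h of differentiation, and their mean distance from the sphere edge is normalised to radial glia migration. Single 0.3 mm fetal hNPC spheres on poly-D-lysine/laminin received 7 compound concentrations, ≤0.1% DMSO, refreshed at day 3.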

[2] = IUF_NPC3_neuronal_differentiation_120hr: Leibniz Research Institute for Environmental Medicine (IUF) 120-hour Neuronal Differentiation Assay (NPC3) (AID 2284301; active = hit-call score of the fitted dose curve at least 0.9, where 1 is the maximum; inactive = score below 0.9)
Method in brief: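 hNPC spheres, PDL/laminin, DMEM/F12 3:1 + 1% N2, 37C, 5% CO2; 7 concentrations + solvent control, 5 d exposure, half-change day 3. Fix 120 h; TUBB3/Hoechst ICC, CNN neuron calling; % neurons vs nuclei, DMSO-normalized.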

[3] = IUF_NPC4_neurite_length_120hr: Leibniz Research Institute for Environmental Medicine (IUF) 120-hour Neuronal Morphology Assay for Neurite Length (NPC4) (AID 2284302; active = hit-call score of the fitted dose curve at least 0.9, where 1 is the maximum; inactive = score below 0.9)
Method in brief: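 hNPC spheres (0.3 mm, fetal brain GW 16-19) on PDL/laminin, DMEM:F12 3:1 + 1% N2, 37C 5% CO2; 7 concs + solvent control, day 0-5, half medium change d3; fix 120 h, TUBB3 ICC, mean neurite length um vs DMSO.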

[4] = IUF_NPC5_oligodendrocyte_differentiation_120hr: Leibniz Research Institute for Environmental Medicine (IUF) 120-hour Oligodendrocyte Differentiation Assay (NPC5) (AID 2284304);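 note: primary human fetal neural progenitor spheres plated to migrate and differentiate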
Method in brief: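 Oligodendrocyte differentiation scored as O4-positive cells, found by CNN image analysis, as percent of Hoechst-stained nuclei in the migration area. Scoring followed 5 days of exposure of plated hNPC neurospheres differentiating in DMEM/F12 N2 medium at 37C, with compound refreshed at day 3.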

[5] = IUF_NPC4_neurite_area_120hr: Leibniz Research Institute for Environmental Medicine (IUF) 120-hour Neuronal Morphology Assay for Neurite Area (NPC4) (AID 2284305)
Method in brief: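 hNPC spheres on PDL/laminin, N2 medium, 37C/5% CO2; dosed day 0, half-medium refresh day 3; fixed 120 h; TUBB3/Hoechst ICC, high-content imaging; neurite area = mean pixels per neuron (nuclei excluded); DMSO baseline, max 0.1%.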

[6] = IUF_NPC2-5_cytotoxicity_72hr: Cytotoxicity Assessment at 72 hours in the Leibniz Research Institute for Environmental Medicine (IUF) Neural Progenitor Cell Migration and Differentiation Assay for Cytotoxicity (NPC2-5) (AID 2284306);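 note: LDH release into supernatant measured by resorufin fluorescence marking membrane damage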
Method in brief: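 hNPC spheres (0.3 mm), PDL/laminin, DMEM/F12 3:1 + 1% N2; cpd from d0, 7 concs + SC, DMSO max 0.1%; half-medium refresh d3. Readout: supernatant LDH via resorufin fluorescence (RFU), 72 h; gain-of-signal fit.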

[7] = IUF_NPC2-5_cytotoxicity_120hr: Cytotoxicity Assessment at 120 hours in the Leibniz Research Institute for Environmental Medicine (IUF) Neural Progenitor Cell Migration and Differentiation Assay (NPC2-5) (AID 2284307)
Method in brief: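 Membrane-integrity loss measured as LDH activity in medium supernatant via resazurin-to-resorufin fluorescence after 120 h exposure. hNPC spheres from GW 16-19 fetal cortex differentiated on poly-D-lysine/laminin, 37C, medium half-refreshed day 3; seven concentrations, DMSO max 0.1%.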

[8] = IUF_NPC2-5_cell_number_120hr: Cell Number Assessment at 120 hours in the Leibniz Research Institute for Environmental Medicine (IUF) Neural Progenitor Cell Migration and Differentiation Assay (NPC2-5) (AID 2284308; active = hit-call score of the fitted dose curve at least 0.9, where 1 is the maximum; inactive = score below 0.9;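 note: count of Hoechst-stained nuclei in migration zone around plated human neural progenitor spheres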)
Method in brief: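 Counting of all Hoechst-stained nuclei in the migration area at 120 h, versus DMSO control. Primary hNPC spheres differentiated on poly-D-lysine/laminin in N2 medium at 37C, dosed from day 0 (7 concentrations, DMSO ≤0.1%), half-refed day 3.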

[9] = VALA_TUBHUV_Agonist_CellCount: Viability Assessment in the VALA Sciences human Umbilical Vein Endothelial Tubule Formation (TUBHUV) Agonism Assay (AID 2284309)
Method in brief: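 Viability endpoint by fluorescent imaging of fixed nuclear/CD31-stained HUVEC–HDF co-cultures. Readout is cell count, fitted upward against 0.1% DMSO. Compound exposure was 72 h in 10 ng/ml VEGF, after 3-day co-culture priming.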

[10] = VALA_TUBHUV_Antagonist_CellCount: Viability Assessment in the VALA Sciences human Umbilical Vein Endothelial Tubule Formation (TUBHUV) Antagonism Assay (AID 2284310)
Experimental: VALA_TUBHUV_Antagonist is a cell-based, multiplexed assay that uses human umbilical vein endothelial cells (HUVEC). Measurements were taken 72 hours after chemical dosing in a 96-well plate.VALA_TUBHUV_Antagonist_CellCount is the one of two assay components measured from the VALA_TUBHUV_Antagonist assay. It is designed to make measurements of viability, a form of viability reporter, as detected with fluorescence intensity signals by HCS Fluorescent Imaging technology. Data from the assay component VALA_TUBHUV_Antagonist_CellCount was analyzed at the endpoint, VALA_TUBHUV_Antagonist_CellCount, in the positive analysis fitting direction relative to DMSO as the negative control and baseline of activity. Using a type of viability reporter, loss-of-signal activity can be used to understand viability. To generalize the intended target to other relatable targets, this assay endpoint is annotated to the cell cycle intended target family, where the subfamily is cell count.
This HUVEC-HDF assay was designed to detect chemical suppression of tubulogenesis, i.e. antagonism. To measure tubulogenesis antagonism, HUVEC cells were co-cultured with HDF cells at a 1:3 ratio for 3-days in 10 ng/ml VEGF (i.e., favorable conditions with growth factors), then changed to assay medium containing 10 ng/ml VEGF and ToxCast compounds for an additional 3-day period. […]

SMILES	outcome [1]	outcome [2]	outcome [3]	outcome [4]	outcome [5]	outcome [6]	outcome [7]	outcome [8]	outcome [9]	outcome [10]	AC50 [1]	AC50 [8]
CCCN(CCC)C(=O)SCC	inactive	inactive	inactive	inactive	inactive	inactive	inactive	inactive	–	–	–	–
CSC(=O)c1cccc2nnsc12	inactive	inactive	inactive	inactive	inactive	inactive	inactive	inactive	–	–	–	–
N[C@@H](Cc1cc(I)c(Oc2ccc(O)c(I)c2)c(I)c1)C(=O)O	–	–	–	–	–	–	–	–	inactive	inactive	–	–
CCN(CC)C(=O)c1cccc(C)c1	inactive	inactive	inactive	inactive	inactive	inactive	inactive	inactive	–	–	–	–
CC(C)(c1ccc(O)cc1)c1ccc(O)cc1	inactive	inactive	inactive	inactive	inactive	inactive	inactive	inactive	inactive	inactive	–	–
S=C([S-])NCCNC(=S)[S-].[Mn+2]	inactive	inactive	inactive	inactive	inactive	inactive	inactive	inactive	–	–	–	–
CC(C)CCCCCCc1ccc(O)cc1	–	–	–	–	–	–	–	–	inactive	–	–	–
C#CCOC(=O)[C@@H](C)Oc1ccc(Oc2ncc(Cl)cc2F)cc1	inactive	inactive	inactive	–	inactive	inactive	inactive	inactive	–	–	–	–
S=C(S)NCCNC(=S)S.[Mn+2].[S-]C([S-])=NCCN=C([S-])[S-].[Zn+2]	inactive	inactive	inactive	inactive	inactive	inactive	inactive	inactive	inactive	–	–	–
Cc1nn(C)c(Oc2ccccc2)c1C=NOCc1ccc(C(=O)OC(C)(C)C)cc1	–	inactive	inactive	inactive	inactive	inactive	inactive	–	–	–	6.63 µM (active)	5.04 µM (active)
O=C(O)c1ccccc1	inactive	inactive	inactive	inactive	inactive	inactive	inactive	inactive	–	–	–	–
